The source of these data is PubChem BioAssay (NCI).

The panel holds about 83,000 compounds, 20% with a hit somewhere; the sample as a whole holds those more often.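 Cells were grown in 96-well plates and exposed to the test compound at a single concentration for 48 hours; results are reported as percent growth, with values below 10 considered active.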 Unmarked numbers belong to inactive results. Calls of active or inactive are those of the source.

Common to all, as to assay: NCI-60 one-dose screen, 48 h (100 = growth as untreated, 0 = no growth, -100 = all killed)
Conditions in all cases: 10 µM

Assay [1] has as its system HT29 colon.
The subject of assay [2] is SNB-75 CNS.
Assay [3] has as its system SNB-19 CNS.
Assay [4] has as its system U251 CNS.
Assay [5] deals with PC-3 prostate.
The test system of assay [6] is SK-MEL-5 melanoma.
Assay [7] relates to UACC-62 melanoma.
Assay [8] deals with LOX IMVI melanoma.
In assay [9] the test system is SK-MEL-28 melanoma.
The subject of assay [10] is SN12C renal.
The subject of assay [11] is UO-31 renal.
Assay [12] has as its system TK-10 renal.
Assay [13] has as its system ACHN renal.
Assay [14] concerns CAKI-1 renal.
Assay [15] concerns A498 renal.
The subject of assay [16] is CCRF-CEM leukemia.
Assay [17] relates to MOLT-4 leukemia.
The subject of assay [18] is SR leukemia.
The test system of assay [19] is SK-MEL-2 melanoma.
Assay [20] deals with EKVX NSCLC.

Take `O=C(Nc1cccc(-n2cc(-c3ccncc3)c(-c3ccc(O)c(Cl)c3)n2)c1)Nc1cccc(C(F)(F)F)c1`: the growth in [1] was 22%; in [2], -0.929% (active); in assay [3] it was 32.2%; in assay [4], -70.8% (active); in assay [5] it was -15.7% (active); in [6], -49% (active). In addition, the growth in [7] was -49.9% (active); in [8], 1.13% (active); in [9], -5.89% (active); in assay [10], 10.3%; in assay [11], -9.43% (active); in assay [12], -0.882% (active). Further, the growth in [13] was 8.15% (active); in assay [14], -14.5% (active); in [15], 76.6%; in assay [16] it was -0.796% (active); in assay [17], -25% (active); in assay [18] it was -16.7% (active).
In the case of `Cc1ccc(S(=O)(=O)OCCN(CCOS(=O)(=O)c2ccc(C)cc2)c2c[nH]c(=O)[nH]c2=O)cc1`, the growth was 99.7% in assay [1]; 92.2% in assay [2]; 100% in assay [3]; 95% in [4]; 94.6% in assay [5]; 101% in [6]. The growth is 100% in assay [7]; 104% in assay [8]; 102% in assay [9]; 97.4% in [10]; 82.8% in assay [11]; 112% in assay [12]. Moreover, the growth in [13] is 99%; in [14], 97.5%; in assay [15] it was 117%; in assay [16], 101%; in assay [17], 104%; in assay [18] it was 104%.
Turning to `COc1cccc(C(=O)Nc2ccc(CN3CCc4nc5cc(OC)c(OC)cc5cc43)cc2)c1`, the growth in assay [1] is 16.2%; in assay [2], 49.2%; in [3], 69.7%; in [4], 33.9%; in assay [5], 21.7%; in assay [6], 50.1%. Besides, the growth in assay [7] was 67.3%; in assay [8], 31.3%; in assay [9], 73.2%; in assay [10], 54.1%; in assay [11], 27.5%; in [12], 42.4%. Also, the growth in assay [13] is 36.9%; in assay [14], 21.7%; in [15], 20.5%; in assay [16], 28.7%; in assay [17] it was 25.7%; in assay [18] it was 24.1%.
`COc1ccc(-c2nn(-c3cccc(NC(=O)Nc4ccccc4)c3)cc2-c2ccncc2)cc1Cl`: the growth in [1] is -69.6% (active); in assay [2], 27.5%; in assay [3] it was 83.5%; in assay [4], -35.8% (active); in assay [5] it was 8.81% (active); in assay [6] it was 42.1%. Besides, the growth was 46.4% in assay [7]; 29% in [8]; 11.3% in assay [9]; 31.4% in assay [10]; -39.9% (active) in assay [11]; 28.1% in assay [12]. Besides, the growth in assay [13] is 34.8%; in assay [14], -7.47% (active); in assay [15], 32.2%; in [16], 11.9%; in [17], -2.67% (active); in assay [18], -6.06% (active).
`COc1cc(/C(=C2/O[C@@H]([C@H]3COC(C)(C)O3)[C@H]3OC(C)(C)O[C@@H]23)c2ccc3ccccc3c2)cc(OC)c1OC`: the growth was 41% in assay [1]; 41.1% in [2]; 29% in assay [3]; 18% in assay [4]; 27% in assay [5]; 38.3% in [6]. The growth was 46.5% in assay [7]; 46.4% in assay [8]; -49.7% (active) in assay [19]; 53.7% in assay [20]; 24.8% in assay [10]; 46.8% in [11]. The growth is 22.7% in assay [12]; 0.857% (active) in assay [13]; 38.7% in assay [14]; 82.2% in assay [16]; 62.4% in assay [17]; 51.4% in assay [18].
With `Cc1cccc2c(NCCN(C)C)c3cccc(C(=O)NCCN(C)C)c3nc12`, the growth in assay [1] was -43.7% (active); in assay [2] it was -24.7% (active); in assay [3], 14.5%; in assay [4], -43% (active); in assay [5] it was -31% (active); in assay [6], 3.71% (active). The growth in assay [7] is 20.8%; in [8] it was -61.9% (active); in [19], -6.23% (active); in [20], 19.4%; in assay [10] it was 15.9%; in [11], -67.6% (active). Moreover, the growth in assay [12] is -15.9% (active); in assay [13], -44.6% (active); in [14], 6.76% (active); in [15] it was 33.8%; in assay [16] it was 3.77% (active); in [17], 1.96% (active). For the same compound, in [18], the growth is -14.7% (active).
`O=S(=O)(NCCCNc1nccc(-c2c(-c3ccc(F)cc3)nc3sccn23)n1)c1ccc(F)cc1`: the growth in assay [1] is 3.28% (active); in assay [2], 40.7%; in assay [3], 93.2%; in assay [4], 35.9%; in [5] it was 32.3%; in [6], 31.6%. Moreover, the growth in [7] was 18.5%; in assay [8], 28.3%; in assay [9], 67.3%; in assay [10], 52.3%; in [11], 3.14% (active); in assay [12], 38.3%. The growth is 30.8% in assay [13]; 29.9% in assay [14]; 56.3% in assay [15]; 17.5% in [16]; 22.6% in assay [17]; 25.5% in assay [18].
Consider `CCC1(C(C)C)NC(=O)NC1=O` (stereo not given), for which the growth in [1] was 106%; in [2] it was 100%; in assay [3], 101%; in [4], 98.2%; in [5], 98.5%; in assay [6], 104%. In addition, the growth in assay [7] is 94.6%; in assay [8] it was 99.7%; in [19], 83.8%; in assay [20], 99.4%; in [10], 88.1%; in [11] it was 82.1%. Also, the growth in assay [12] was 113%; in assay [13], 99.9%; in assay [14], 104%; in assay [16] it was 92.4%; in [17], 101%; in assay [18], 90.2%.
